Only some compounds are listed: those with a hit (about 0.35% of all), similar ones and a draw of the others.
TCR activator: Activators of T cell receptors: qHTS campaign. primary human leukocytes, anti-CD3, IL-2 HTRF, 48 h. AID 504894, 2011. Potency, µM (top dose mostly 9.22 µM), hits mostly activators. 330,000 tested, under 10 active
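TCR engagement came from a-CD3 beads alone, with compounds added to primary human leukocytes for 48 hr. Secreted IL-2 bridged europium cryptate- and d2-labelled anti-IL-2 antibodies, giving FRET emission at 665nm after 320nm excitation.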
Luc counter: Counterscreen for Luciferase (Kinase-Glo TM) Inhibition | AID 1379, 2008 | actives 0.28% (n = 200,000) | Kinase-Glo luciferase, ATP luminescence, 8 min | Luciferin 4-monooxygenase (Photuris pensylvanica), Q27757 | Potency, µM (highest dose often 38.3 µM), hits mostly inhibitors; also: nearly all actives have a fitted effect of over 60% in size
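Recombinant Kinase-Glo luciferase, 10 uM ATP (linear range), luciferin; imidazole pH 7.2 / KCl / MgCl2 / Tween / BSA buffer; 8 min RT; luminescence.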
TRPV1 ag: HTS Assay for Compounds that Act as Agonists of the Vanilloid Receptor 1; Transient receptor potential cation channel subfamily V member 1 (Homo sapiens), Q8NER1; activation, % at 8.33 µM; actives 0.19% (n = 320,000); TRPV1-expressing cells, Fluo-8 calcium influx, agonist mode; in the data active = activation above about 80%; inconclusive = between about 30% and that limit
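Fluo-8 calcium influx in TRPV1-expressing cells, kinetic read (ex 480/em 520 nm). Compound added and read 3 min for agonist activity, followed by capsaicin at EC20 final and 2 min further read for enhancement.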
TRPV1 potentiator: HTS Assay for Compounds that Act as Potentiators of the Vanilloid Receptor 1. Transient receptor potential cation channel subfamily V member 1 (Homo sapiens), Q8NER1. TRPV1-expressing cells, Fluo-8 calcium influx, capsaicin EC20 potentiation. potentiation, % at 8.33 µM. actives 0.02% (n = 320,000). AID 540277, 2011; in the data active = potentiation above about 80%; inconclusive = between about 30% and that limit
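TRPV1-expressing cells were cultured overnight at 35.5C and loaded with Fluo-8 calcium dye for 40 to 90 min at room temperature. After a 10 s baseline, compound was added and calcium influx was read kinetically for 3 min (ex 480/em 520 nm).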
MBNL1 CUG block: qHTS Assay for Inhibitors of MBNL1-poly(CUG) RNA binding. Muscleblind-like protein 1 (Homo sapiens), Q9NR56. TR-FRET MBNL1-His/biotin-(CUG)12 binding, 665/545 ratio. Potency, µM (top dose mostly 57.5 µM), most hits filed as inhibitors. actives 0.036% (n = 280,000). AID 2675, 2010; active = well fitted inhibition curve with a large enough effect in the signal ratio, with a control signal flat, not every such curve was filed as active; inconclusive = small, poorly fitted or top-dose-only effect, or effect the other way, or a change in a side signal; inactive = no such curve, though single readings can be large or run the other way; the % refers to the signal ratio
Target sequence (Q9NR56 whole entry, looked up): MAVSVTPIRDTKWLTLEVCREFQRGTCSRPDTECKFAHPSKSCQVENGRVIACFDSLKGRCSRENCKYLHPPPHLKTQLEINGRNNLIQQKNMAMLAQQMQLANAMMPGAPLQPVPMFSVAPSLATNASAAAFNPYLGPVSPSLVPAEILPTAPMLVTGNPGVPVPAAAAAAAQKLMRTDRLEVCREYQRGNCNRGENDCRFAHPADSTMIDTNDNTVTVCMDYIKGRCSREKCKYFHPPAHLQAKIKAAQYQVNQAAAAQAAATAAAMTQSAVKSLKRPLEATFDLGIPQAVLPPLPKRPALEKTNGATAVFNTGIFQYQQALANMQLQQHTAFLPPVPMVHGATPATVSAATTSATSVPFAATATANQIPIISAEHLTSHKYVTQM
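Compound titration spanned 92 nM–58 uM against the MBNL1-His/biotin-(CUG)12 complex. After 60 min at room temperature with 5 nM streptavidin-XL665 and 0.055 ng/ul terbium anti-His, ratiometric 665/545 nm emission (Ex 340 nm) normalized to controls.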
CBFb RUNX1 block: qHTS Assay for Compounds Blocking the Interaction Between CBF-beta and RUNX1 for the Treatment of Acute Myeloid Leukemia; AID 1477, 2009; AlphaScreen CBFb-His/RUNX1-biotin binding, biochemical; Potency, µM (top dose mostly 59.8 µM), actives largely listed as inhibitors; Runt-related transcription factor 1 (Homo sapiens) + Core-binding factor subunit beta …; 230,000 tested, under 10 active
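CBF-beta (His) and RUNX1 (biotin), 30 nM each; 20 min preassociation; + compound, 15 min; + beads 50 ng each (Ni, streptavidin), 90 min; RT; AlphaScreen read.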
Hits are given with their value; 0 = inactive; ? = inconclusive; - = no result given; ! = repeats disagree; [ ] = dose if it differs, or a comment. Unless noted, calls follow the shape of the dose curve; as a rule, active = well fitted curve in the direction sought with a large enough effect; inconclusive = small, poorly fitted or top-dose-only effect, or another doubt; inactive = no such curve, though single readings can be large; an effect the other way counts as inactive or inconclusive.

SMILES	TCR activator	Luc counter	TRPV1 ag	TRPV1 potentiator	MBNL1 CUG block	CBFb RUNX1 block
COc1ccc2c(=O)c(-c3ccccc3)coc2c1	0	2.8µM!	0	0	0	0
CN(Cc1cc(C(C)(C)C)cc(Br)c1O)Cc1cc(C(C)(C)C)cc(Br)c1O	-	0[7.66 µM]	-	-	-	-
CN(C)c1ccc(/C=C/c2ccc3c4ccccc4ccc3[n+]2-c2ccccc2)cc1	0	10µM	0	0	?	-
O=C(NCc1cccnc1)[C@@H]1[C@@H](C(=O)O)[C@H]2CC[C@@H]1O2	-	0[7.66 µM]	-	-	-	-
Cn1cccc1C(=O)C(=O)Nc1ccccc1	0	13µM	0	0	0	0
CCOC(=O)C(Cc1ccccc1)C(=O)Nc1cccc(C)c1 (stereo not given)	0	0	85	0	0	0
O=C(NCCN1CCCC1)c1ccc(-n2c(=O)c(=O)[nH]c3ccccc32)cc1	-	0	-	-	-	-
CCCOc1ccc(C(=O)Nc2cccnc2)cc1	-	-	?	0	0	-
C/C(=N/OC(=O)c1ccc(C)cc1)c1cccs1	0	13µM	0	0	0	0
C=CC1=C2C=C(C3CC3)N(C3CCCC3)C=C2C(=O)C(C)(OC(=O)c2ccco2)C1=O (stereo not given)	-	0[7.66 µM]	-	-	-	0[13.1 µM]
COc1ccc(-n2cc(C(=O)c3ccccc3O)cn2)cc1	0	10µM	0	0	0	0
Cc1nnsc1C(=O)NC1CCCc2c1cnn2-c1ccc(C(C)(C)C)cc1 (stereo not given)	0	-	85	0	0	-
O=C(Nc1ccncc1)c1ccc(Cl)cc1	0	-	?	0	0	-
Clc1nccnc1N/N=C/c1ccc(Br)cc1	0	-	0	0	?	-
O=C(Nc1ccc(F)cc1)N1CCCN(c2nccc(C(F)(F)F)n2)CC1	0	-	?	0	0	0
CCCCOC(=O)Nc1ccc(C(C)C)cc1	0	0	81	0	?	0
CC(C(=O)O/N=C(\N)c1ccccn1)c1ccc([N+](=O)[O-])cc1 (stereo not given)	0	-	0	0	?	-
O=C(Nc1ccc(F)cc1)Nn1cnnc1	0	-	0	0	0	-
Cc1nc2cc(-c3ccccc3)sc2c(=O)n1N	0	2.2µM	0	0	0	0
O[C@@H]1CO[C@H]2C1OC[C@@H]2O (stereo not given in full)	-	-	-	-	-	0
CC(CN(C)C)NC(=O)c1ccc(Cc2nc3ccccc3[nH]2)cc1 (stereo not given)	-	0	-	-	-	-
O=C1/C(=C/Nc2ccc3c(c2)OCO3)CCc2ccccc21	0	2.8µM	0	0	?	0
O=C(O)c1cc(O)c2c(c1)[C@H]([C@H]1c3cc(C(=O)O)cc(O)c3C(=O)c3c(O[C@@H]4OC(CO)C(O)C(O)C4O)cccc31)c1cccc(O[C@@H]3OC(CO)C(O)C(O)C3O)c1C2=O (stereo not given in full)	-	0	-	-	-	-
O=C(O)CC12C[C@H]3C[C@@H](CC(O)(C3)C1)C2	-	0[7.66 µM]	-	-	-	-
COc1ccc(C=C2C(=O)c3ccccc3C2=O)cc1O	0	7.94µM	0	?	?	0
SMILES	TCR activator	Luc counter	TRPV1 ag	TRPV1 potentiator	MBNL1 CUG block	CBFb RUNX1 block
CCc1sc(C(=O)N2CCc3ccccc32)cc1C	0	11µM	0	0	0	?
CN(C)C(=O)c1ccc(-c2nc(N(C)C)c3ccccc3n2)cc1	-	11µM	-	-	-	-
Cc1ccc(C(=O)O/N=C(\N)c2ccccn2)cc1	0	-	?	0	0	-
COc1ccc(C(=O)Nc2ccc(C(=O)O)cc2NC(=O)c2ccc(OC)cc2)cc1	0	-	0	0	0	-
CC1(C)C(=O)NC2=C1C(=O)C(=O)c1ccccc12	-	0	-	-	-	0
CS(=O)(=O)Nc1ccc(Nc2c3ccccc3nc3ccccc23)cc1	-	0[7.66 µM]	-	-	-	-
CCc1ccc(-c2cc(C(=O)Nn3cnnc3)c3ccccc3n2)cc1	0	8.9µM	0	0	0	0
O=C(NCCCCN1CCCC1)c1ccc(Cc2nc3ccccc3[nH]2)cc1	-	0	-	-	-	-
CC(C)(C)c1ccc(C(=O)Nc2cccc([N+](=O)[O-])c2)cc1	0	0	84	0	0	0
O=C(NCc1cccnc1)C1CCC(c2ccc(Cl)cc2)CC1 (stereo not given)	0	-	115.2	0	0	0
Nc1ncnc2c1ncn2[C@H]1O[C@@H](C(=O)O)[C@@H](O)[C@H]1O	-	0[7.66 µM]	-	-	-	-
Cc1ccc2c(c1)c1nnc(SCC(=O)N3CCCc4ccccc43)nc1n2CC(=O)O	0	10µM	0	0	0	0
Oc1c(C=Nc2cccc3cccnc23)sc2ccccc12	-	10µM	?	0	?	?
Cc1ccc(/C=N/Nc2nc(N3CCCCC3)nc(N3CCCCC3)n2)o1	0	0	85	0	0	0
CCCC[C@H](NC(=O)[C@H](CO)NC(=O)[C@H](Cc1ccc(O)cc1)NC(=O)[C@H](CO)NC(C)=O)C(=O)N[C@@H](CCC(=O)O)C(=O)N[C@@H](Cc1cnc[nH]1)C(=O)N[C@H](Cc1ccccc1)C(=O)N[C@@H](CCCNC(=N)N)C(=O)N[C@@H](Cc1c[nH]c2ccccc12)C(=O)NCC(=O)N[C@@H](CCCCN)C(=O)N1CCC[C@H]1C(=O)N[C@H](C(N)=O)C(C)C	-	-	-	-	-	0
CN(C)c1ccc(/C=C(\Cl)c2nc3ccccc3s2)cc1	0	13µM	0	0	0	0
O=C(NCc1ccc(F)cc1)Nc1ccc(Cl)cc1	-	0	80	0	0	0
CSCC[C@H](NC(=O)[C@H](CC(C)C)NC(=O)[C@H](Cc1c[nH]c2ccccc12)NC(=O)[C@H](CCC(N)=O)NC(=O)[C@@H](NC(=O)[C@H](Cc1ccccc1)NC(=O)[C@H](CC(=O)O)NC(=O)[C@H](CCC(N)=O)NC(=O)[C@H](C)NC(=O)[C@H](CCCNC(=N)N)NC(=O)[C@H](CCCNC(=N)N)NC(=O)[C@H](CO)NC(=O)[C@H](CC(=O)O)NC(=O)[C@H](CC(C)C)NC(=O)[C@H](Cc1ccc(O)cc1)NC(=O)[C@H](CCCCN)NC(=O)[C@H](CO)NC(=O)[C@H](Cc1ccc(O)cc1)NC(=O)[C@H](CC(=O)O)NC(=O)[C@H](CO)NC(=O)[C@@H](NC(=O)[C@H](Cc1ccccc1)NC(=O)[C@@H](NC(=O)CNC(=O)[C@H](CCC(N)=O)NC(=O)[C@H](CO)NC(=O)[C@@H](N)Cc1cnc[nH]1)[C@@H](C)O)[C@@H](C)O)C(C)C)C(=O)N[C@@H](CC(N)=O)C(=O)N[C@H](C(=O)O)[C@@H](C)O	-	-	-	-	-	0
CC1CCN(C2=NC(=O)/C(=C/c3ccccc3F)S2)CC1	0	-	88	0	0	-
COc1ccc(-c2nc(-c3ccccn3)no2)cc1	0	0.89µM	0	0	0	?
CCc1ccc(OCC(=O)Nc2ccncc2)cc1	-	-	?	0	0	-
CC(C)(C)c1ccc(/C=N/NC(=O)c2ccccn2)cc1	0	0	83	0	0	0
C/C=C1\CC2C=CC1C2 (stereo not given)	-	-	-	-	-	0
C=CCc1cccc2cc(C(=O)Nc3cccc(C(=O)O)c3)c(=O)oc12	0	-	0	0	0	0
c1csc(-c2nc3ccccc3[nH]2)c1	0	0	0	0	0	0
SMILES	TCR activator	Luc counter	TRPV1 ag	TRPV1 potentiator	MBNL1 CUG block	CBFb RUNX1 block
COc1ccc(Nc2nc(N3CCOCC3)nc(N3CCOCC3)n2)cc1	0	-	0	0	0	-
O=Nc1ccc(NO)cc1	-	-	-	-	-	0
N/C(=N\OCc1ccc([N+](=O)[O-])cc1)c1ccccn1	0	10µM	0	0	?	0
Cc1cc(/C=C2\Cc3ccccc3C2=O)c(C)n1-c1ccccc1	0	0	86	0	0	0
Cn1c(N2CCCC2)nc2c1c(=O)n(Cc1ccc(Cl)cc1)c(=O)n2C	0	0	?	0	0	0
Cc1cccc(-c2cc3c(N=O)c4ccccc4c-3n[nH]2)c1	0	10µM	?	0	0	0
COc1cc(C=C2C(=O)c3ccccc3C2=O)ccc1O	0	-	-	-	-	0
Cc1csc(NC(=O)c2cn3ccccc3n2)n1	0	10µM	0	0	0	0

From PubChem BioAssay
